TDP1 inh = qHTS Assay for Inhibitors of Tyrosyl-DNA Phosphodiesterase (TDP1); recombinant TDP1, AlphaScreen DNA substrate cleavage; Potency, µM (top dose mostly 130 µM), for the others: at the highest dose activity change, negative = inhibition, hits mostly inhibitors; 350,000 tested, 0.28% active; AID 485290, 2010; also: potency is read from the fitted curve at half-maximal effect; % is scaled to controls: 0 for no effect and ±100 for the full control effect; nearly all actives have a fitted effect of over 40% in size
Target sequence (Q9NUW8 whole entry, looked up): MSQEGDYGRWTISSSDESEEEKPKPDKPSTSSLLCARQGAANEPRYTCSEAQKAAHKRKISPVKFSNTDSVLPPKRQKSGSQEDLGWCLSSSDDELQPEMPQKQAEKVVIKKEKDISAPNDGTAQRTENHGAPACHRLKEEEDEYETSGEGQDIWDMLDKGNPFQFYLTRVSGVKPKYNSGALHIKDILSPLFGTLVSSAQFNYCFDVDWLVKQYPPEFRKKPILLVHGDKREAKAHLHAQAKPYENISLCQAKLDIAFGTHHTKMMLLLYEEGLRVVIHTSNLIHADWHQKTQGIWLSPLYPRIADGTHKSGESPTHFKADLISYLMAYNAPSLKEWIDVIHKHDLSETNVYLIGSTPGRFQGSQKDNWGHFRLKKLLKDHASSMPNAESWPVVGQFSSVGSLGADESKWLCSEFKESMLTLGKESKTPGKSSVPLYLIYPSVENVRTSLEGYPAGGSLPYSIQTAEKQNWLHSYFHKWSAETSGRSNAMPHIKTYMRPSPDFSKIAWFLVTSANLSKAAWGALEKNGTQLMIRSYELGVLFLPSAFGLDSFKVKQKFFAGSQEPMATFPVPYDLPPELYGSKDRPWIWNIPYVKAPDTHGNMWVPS
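Here, a 5' biotin and 3' phosphotyrosine-FITC DNA oligonucleotide reports Tdp1 activity: intact substrate bridges AlphaScreen beads, while cleavage leaves a 3' phosphate and drops signal. All incubations at room temperature.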
TDP1 cell CPT = qHTS for Inhibitors of human tyrosyl-DNA phosphodiesterase 1 (TDP1): qHTS in cells in presence of CPT; chicken DT40 Tdp1-/-;hTDP1 cells + 20 nM CPT, ATP luminescence, 48 h; Potency, µM (series often up to 46.2 µM), for inactives: at the highest dose activity change, negative = growth inhibition, hits mostly inhibitors; 420,000 tested, 12% active; also: potency is read from the fitted curve at half-maximal effect; % is scaled to controls: 0 for no effect and ±100 for the full control effect; nearly all actives have a fitted effect of over 55% in size
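Chicken DT40 Tdp1-/- cells stably complemented with human TDP1 were seeded at 400 cells/well in medium containing 20 nM camptothecin, exposed to pin-transferred compounds, and grown at 37 °C for at least 48 hr. Viability was read as ATP luminescence.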
uPA surface inh = qHTS for Inhibitors of Cell Surface uPA Generation; cell surface uPA generation assay, qHTS; Potency, µM (highest dose often 38.3 µM), for inactives: at the highest dose activity change, negative = inhibition, most hits filed as inhibitors; 330,000 tested, 0.31% active; AID 540303, 2011; active = well fitted inhibition curve with a large enough effect; inconclusive = small, poorly fitted or top-dose-only effect; inactive = no such curve, though single readings can be large or run the other way; tested in mouse RAW 264.7 cells; also: potency is read from the fitted curve at half-maximal effect; % is scaled to controls: 0 for no effect and ±100 for the full control effect; nearly all actives have a fitted effect of over 55% in size
TDP1 cell noCPT = qHTS for Inhibitors of human tyrosyl-DNA phosphodiesterase 1 (TDP1): qHTS in cells in absence of CPT. DT40 Tdp1-/- hTDP1 cells, no CPT, ATP luminescence, 48 h. 420,000 tested, 15% active. Potency, µM (doses to about 46.2 µM), for inactives: at the highest dose activity change, negative = growth inhibition, usual class: inhibitors; also: potency is read from the fitted curve at half-maximal effect; % is scaled to controls: 0 for no effect and ±100 for the full control effect; nearly all actives have a fitted effect of over 55% in size
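DT40 Tdp1-/-;hTDP1 cells, no CPT (DMSO vehicle only), 400 cells/well; compounds pin-transferred; ≥48 hr, 37 °C; CellTiter-Glo 30 min RT dark, luminescence read.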
miR-21 act = qHTS Assay for Modulators of miRNAs and/orActivators of miR-21; HeLa miR-21 FLuc reporter, luciferase, 48 h; Potency, µM (highest dose often 38.3 µM), without a hit: top-dose activity change, positive = activation, hits mostly activators; 340,000 tested, under 10 active; AID 2288, 2010;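 also: % of control where 0% means no effect; miR-21 action dims this reporter so a rising signal means less miR-21 action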
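Compounds were titrated across several concentrations (up to approximately 40 uM) and incubated 48 hours with HeLa miR-21-FLuc reporter cells (miR-21 target sequence downstream of FLuc, endogenous miR-21). Readout was firefly luciferase luminescence after lytic detection reagent.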
* = called active by the depositor; [ ] = another dose, or the depositor's remark. Shown are actives, neighbours in structure and some others; about 16% of the full set was active somewhere. Unless noted, calls follow the shape of the dose curve; as a rule, active = well fitted curve in the direction sought with a large enough effect; inconclusive = small, poorly fitted or top-dose-only effect, or another doubt; inactive = no such curve, though single readings can be large; an effect the other way counts as inactive or inconclusive.

What do the screens show for `O=C(N/N=C/c1cccs1)c1cncc(Br)c1`?
TDP1 inh: 2.5%; TDP1 cell CPT: 5.3%; uPA surface inh: 0.5%; TDP1 cell noCPT: -5.0%; miR-21 act: -0.6%

What do the screens show for `Cc1ccc(OCCOCCNC(C)(C)C)c([N+](=O)[O-])c1`?
TDP1 inh: -5.3%; TDP1 cell CPT: -25.9%; uPA surface inh: -7.1%; TDP1 cell noCPT: -13.9%; miR-21 act: 0.4%

How did O=C(C[n+]1cc(-c2ccc(Cl)c(Cl)c2)n2c1CCC2)N1c2ccccc2Sc2ccccc21 do in these assays?
TDP1 inh: 0.0%; TDP1 cell CPT: 16.4µM*; uPA surface inh: 4.3%; TDP1 cell noCPT: 23.1µM*; miR-21 act: 15.7%

What do the screens show for `Cn1ncc2c(N3CCN(c4ccccc4F)CC3)ncnc21`?
TDP1 inh: 7.8%; TDP1 cell CPT: inconclusive; TDP1 cell noCPT: 23.1µM*; miR-21 act: -8.6%

Results for COc1ccc(-c2nc(CCNC(=O)c3ccccc3)cs2)cc1OC ?
TDP1 inh: 4.4%; TDP1 cell CPT: 23.1µM*; TDP1 cell noCPT: 23.1µM*; miR-21 act: 11.8%

What do the screens show for `CC(C)c1ccc(NC(=O)C2(C)Cc3c(-c4ccc(N(C)C)cc4)ccnc3O2)cc1` (configuration not stated)?
TDP1 cell CPT: inconclusive; TDP1 cell noCPT: 16.4µM*

Results for O=C(c1ccc(-n2cccc2)cc1)N1CCN(Cc2ccccc2)CC1 ?
TDP1 inh: 6.7%; TDP1 cell CPT: inconclusive; uPA surface inh: 2.5%; TDP1 cell noCPT: inconclusive; miR-21 act: -8.1%

What do the screens show for `N#CC1=C(c2ccccc2)/C(=C/c2ccccc2)OC1=O`?
TDP1 inh: 8.1%; TDP1 cell CPT: 23.1µM*; uPA surface inh: -7.2%; TDP1 cell noCPT: 18.4µM*; miR-21 act: 6.9%

Results for Cc1noc(C)c1-c1ccc(C(=O)NCCC(F)(F)F)c2occc12 ?
TDP1 cell CPT: 14.6µM*; TDP1 cell noCPT: inconclusive

How did CCC(CC)NC(=O)CCCSc1nc2ccccc2[nH]1 do in these assays?
TDP1 inh: 4.9%; TDP1 cell CPT: 2.7%; uPA surface inh: -2.2%; TDP1 cell noCPT: inconclusive; miR-21 act: -8.0%

What do the screens show for `COC(=O)c1cc(CNC(=O)c2ccc(N3CCCC3)c([N+](=O)[O-])c2)ccc1OC`?
TDP1 inh: 6.9%; TDP1 cell CPT: 1.4%; uPA surface inh: 5.7%; TDP1 cell noCPT: -2.4%; miR-21 act: -6.8%

What do the screens show for `COc1cccc(N2CCN(C(=O)c3cccc(S(=O)(=O)N4CCCC4)c3)CC2)c1`?
TDP1 cell CPT: -2.0%; TDP1 cell noCPT: inconclusive

Results for O=C(CNCc1ccc(Cl)cc1)Nc1cc(S(=O)(=O)N2CCCC2)ccc1Cl ?
TDP1 cell CPT: 20.6µM*; uPA surface inh: 0.1%; TDP1 cell noCPT: inconclusive

What do the screens show for `COc1ccc(C(=O)C(=O)N2CCC(Cc3ccccc3)CC2)cc1OC`?
TDP1 cell CPT: inconclusive; TDP1 cell noCPT: 20.6µM*

Results for Cc1[nH]n(-c2ccccc2)c(=O)c1/C=N/N1CCOCC1 ?
TDP1 cell CPT: -14.1%; uPA surface inh: -5.5%; TDP1 cell noCPT: -0.5%; miR-21 act: -4.7%

Results for COC(=O)Cn1ncn2c(cc3oc(C)cc32)c1=O ?
TDP1 inh: -2.0%; TDP1 cell CPT: 5.5%; uPA surface inh: -4.8%; TDP1 cell noCPT: 4.1%; miR-21 act: -31.2%

Results for CCC1CCCCN1CC(=O)N1CCCc2c1c(=O)oc1ccc(OCc3ccccc3)cc21 (configuration not stated) ?
TDP1 cell CPT: 14.6µM*; TDP1 cell noCPT: 10.3µM*; miR-21 act: inconclusive

What do the screens show for `O=C(CNCc1ccco1)Nc1cc(S(=O)(=O)N2CCOCC2)ccc1N1CCOCC1`?
TDP1 inh: 4.1%; TDP1 cell CPT: 2.8%; uPA surface inh: 4.6%; TDP1 cell noCPT: -9.2%

What do the screens show for `OC[C@@H]1CN(Cc2cccnc2)C[C@H](n2cnc3c(NC4CCCC4)ncnc32)O1`?
TDP1 cell CPT: -11.7%; TDP1 cell noCPT: -13.6%

Results for O=C(CC(SCCO)c1ccc([N+](=O)[O-])cc1)c1ccco1 (configuration not stated) ?
TDP1 inh: 1.7%; TDP1 cell CPT: -92.9%; uPA surface inh: inconclusive; TDP1 cell noCPT: 14.6µM*; miR-21 act: -5.0%

Results for CCOC(=O)C1=CN(Cc2cccc(Br)c2)S(=O)(=O)N(C)C1C (configuration not stated) ?
TDP1 inh: -10.8%[56.1 µM]; TDP1 cell CPT: inconclusive; uPA surface inh: 4.9%; TDP1 cell noCPT: inconclusive

How did Cn1ccnc1 do in these assays?
TDP1 inh: -8.5%[56.1 µM]

How did CCN1C(=O)N/C(=C/c2cc(C)n(Cc3ccccc3)c2C)C1=O do in these assays?
TDP1 inh: 7.1%; TDP1 cell CPT: 18.4µM*; uPA surface inh: -21.7%; TDP1 cell noCPT: inconclusive; miR-21 act: -34.3%

What do the screens show for `Cc1c(S(=O)(=O)N2CCCC(C(=O)O)C2)cnn1C` (configuration not stated)?
TDP1 inh: -2.3%; TDP1 cell CPT: 5.8%; uPA surface inh: 4.1%; TDP1 cell noCPT: -13.2%; miR-21 act: -2.7%

How did COc1ccc(NC(=O)CC2C(=O)NCCN2C(=O)c2ccc(N(C)C)cc2)cc1 (configuration not stated) do in these assays?
TDP1 inh: 5.5%; TDP1 cell CPT: -4.4%; uPA surface inh: -3.8%; TDP1 cell noCPT: 3.6%; miR-21 act: -4.9%

How did Cc1ccc2nc(-c3ccccn3)c(Nc3ccc(F)cc3)n2c1 do in these assays?
TDP1 inh: 8.2%; TDP1 cell CPT: 2.06µM*; TDP1 cell noCPT: 2.31µM*; miR-21 act: 17.8%

Results for O=C(COC(=O)c1cccc(C(=O)OCC(=O)c2ccc(Br)cc2)n1)c1ccc(Br)cc1 ?
TDP1 inh: 4.7%; TDP1 cell CPT: 16.4µM*; uPA surface inh: -3.8%; TDP1 cell noCPT: inconclusive; miR-21 act: 2.6%

Assay outcomes as filed in PubChem.
